The nature of assay [1]: yeast TOR pathway RPL19A-GFP modulators, primary screen, cell-based, S. cerevisiae, multiplex flow cytometry (AID 1862; in the data active means percent of DMSO control GFP below about 86%;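 further: lower values mimic rapamycin by blocking the RPL19A rise seen in DMSO cells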). To be noted: S. cerevisiae RPL19A-GFP strain, flow cytometry fluorescence, 3 h; at 10 µM; stronger effect = lower value. (In general: In flow cytometry, cells or beads pass a laser one at a time.)
Assay [2] can be described thus: modulators of MEP2-GFP levels in yeast, primary screen, S. cerevisiae, multiplex flow cytometry (AID 1867;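 active means GFP response, as percent of the DMSO control, above the screen-wide mean plus 3 SD, about 139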;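 further: median GFP channel fluorescence of barcode-gated MEP2-GFP cells measured by flow cytometry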). To be noted: S. cerevisiae MEP2-GFP strain, 3 h, at 10 µM, stronger effect = higher value, 100% means same as DMSO wells.
Assay [3] is described as follows: modulators of CIT2-GFP expression in yeast, primary screen, S. cerevisiae, GFP fusion, multiplex flow cytometry (AID 1870;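 active means percent response above a set limit, the screen-wide mean plus 3 SD, cut at about 130% in these data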;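 further: barcoded CIT2-GFP strain pooled with four other GFP strains with rapamycin as positive control; median GFP fluorescence per well over plate mean of DMSO wells so 100% = DMSO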). To be noted: 3 h, at 10 µM, stronger effect = higher value.
A short description of assay [4]: modulators of LAP4-GFP expression in yeast, primary screen, S. cerevisiae, multiplex flow cytometry (AID 1873;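 active means GFP signal, as percent of the solvent control, above the screen mean plus 3 SD, about 149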). The settings on record: 3 h, at 10 µM, stronger effect = higher value.
The nature of assay [5]: modulators of AGP1-GFP expression in yeast TOR pathway, primary screen, cell-based, multiplex flow cytometry, S. cerevisiae (AID 1887;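 active means GFP signal above the screen-wide mean plus 3 SD, that is over about 124.5% of the solvent control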;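 further: AGP1-GFP fusion strain of S. cerevisiae within a five-strain barcoded multiplex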). The settings on record: 3 h, at 10 µM, stronger effect = higher value.
Assay [6] can be described thus: inhibitors of CD8+ T cell-vesicle binding, pilot screen, LFA-1/ICAM-1 modulator project, MLPCN validation set, flow cytometry (AID 2523;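 active means response below a set limit, under 55% cells CD8-positive and vesicle-bound, and CD8 cells' 90th-percentile brightness under 279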;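 on vesicle binding response: mean PE anti-B7-1 fluorescence of CD8+ cells relative to row control; 100% = QL9-loaded vesicles with DMSO vehicle in the same plate row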). The settings on record: 2C mouse CD8+ T cells, at 7 µM, stronger effect = lower value; double positive events: measured here: CD8+/vesicle+ event percentage.
The target of assay [7] is Integrin beta-1 (Homo sapiens) + Integrin alpha-4 (Homo sapiens) (UniProt P13612+P05556). The experiment in a line: inhibition of HUTS-21 binding to VLA-4, pilot screen, VLA-4 allosteric modulator project, U937 cells, HUTS-21 mAb, flow cytometry, validation set (AID 2674;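 active means inhibition above 50%, about 3 SD of the validation set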;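 further: antibody binding induced by the VLA-4 ligand LDV present at three times its Kd; 0% = LDV ligand with antibody and no compound and 100% = antibody without LDV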). The settings on record: HUTS-21 LIBS mAb binding, at 6.7 µM, stronger effect = higher value, binding induced by LDV ligand.
Integrin beta-1 (Homo sapiens) + Integrin alpha-4 (Homo sapiens), sequence (P05556 whole entry, looked up): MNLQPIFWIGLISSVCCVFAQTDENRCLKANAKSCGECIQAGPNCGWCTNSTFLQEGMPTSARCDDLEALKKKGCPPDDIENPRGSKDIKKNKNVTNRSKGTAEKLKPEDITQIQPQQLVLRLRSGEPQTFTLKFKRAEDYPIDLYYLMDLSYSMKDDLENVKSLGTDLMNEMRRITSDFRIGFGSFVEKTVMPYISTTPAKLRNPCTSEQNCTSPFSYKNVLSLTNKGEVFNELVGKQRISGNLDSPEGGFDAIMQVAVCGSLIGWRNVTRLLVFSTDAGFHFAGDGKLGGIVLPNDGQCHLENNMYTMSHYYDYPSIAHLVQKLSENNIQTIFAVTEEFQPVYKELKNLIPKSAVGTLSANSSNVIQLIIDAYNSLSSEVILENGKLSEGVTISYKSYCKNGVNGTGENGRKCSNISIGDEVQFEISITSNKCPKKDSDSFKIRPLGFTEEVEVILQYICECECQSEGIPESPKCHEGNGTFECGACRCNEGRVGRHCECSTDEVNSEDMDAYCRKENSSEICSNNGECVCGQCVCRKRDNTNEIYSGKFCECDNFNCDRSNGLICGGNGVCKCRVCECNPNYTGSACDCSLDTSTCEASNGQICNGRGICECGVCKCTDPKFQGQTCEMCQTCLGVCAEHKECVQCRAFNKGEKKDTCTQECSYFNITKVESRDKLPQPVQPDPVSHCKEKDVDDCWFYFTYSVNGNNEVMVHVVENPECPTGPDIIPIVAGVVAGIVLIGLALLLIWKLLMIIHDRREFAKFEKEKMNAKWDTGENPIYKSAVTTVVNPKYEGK
Integrin beta-1 (Homo sapiens) + Integrin alpha-4 (Homo sapiens), sequence (P13612 whole entry, looked up): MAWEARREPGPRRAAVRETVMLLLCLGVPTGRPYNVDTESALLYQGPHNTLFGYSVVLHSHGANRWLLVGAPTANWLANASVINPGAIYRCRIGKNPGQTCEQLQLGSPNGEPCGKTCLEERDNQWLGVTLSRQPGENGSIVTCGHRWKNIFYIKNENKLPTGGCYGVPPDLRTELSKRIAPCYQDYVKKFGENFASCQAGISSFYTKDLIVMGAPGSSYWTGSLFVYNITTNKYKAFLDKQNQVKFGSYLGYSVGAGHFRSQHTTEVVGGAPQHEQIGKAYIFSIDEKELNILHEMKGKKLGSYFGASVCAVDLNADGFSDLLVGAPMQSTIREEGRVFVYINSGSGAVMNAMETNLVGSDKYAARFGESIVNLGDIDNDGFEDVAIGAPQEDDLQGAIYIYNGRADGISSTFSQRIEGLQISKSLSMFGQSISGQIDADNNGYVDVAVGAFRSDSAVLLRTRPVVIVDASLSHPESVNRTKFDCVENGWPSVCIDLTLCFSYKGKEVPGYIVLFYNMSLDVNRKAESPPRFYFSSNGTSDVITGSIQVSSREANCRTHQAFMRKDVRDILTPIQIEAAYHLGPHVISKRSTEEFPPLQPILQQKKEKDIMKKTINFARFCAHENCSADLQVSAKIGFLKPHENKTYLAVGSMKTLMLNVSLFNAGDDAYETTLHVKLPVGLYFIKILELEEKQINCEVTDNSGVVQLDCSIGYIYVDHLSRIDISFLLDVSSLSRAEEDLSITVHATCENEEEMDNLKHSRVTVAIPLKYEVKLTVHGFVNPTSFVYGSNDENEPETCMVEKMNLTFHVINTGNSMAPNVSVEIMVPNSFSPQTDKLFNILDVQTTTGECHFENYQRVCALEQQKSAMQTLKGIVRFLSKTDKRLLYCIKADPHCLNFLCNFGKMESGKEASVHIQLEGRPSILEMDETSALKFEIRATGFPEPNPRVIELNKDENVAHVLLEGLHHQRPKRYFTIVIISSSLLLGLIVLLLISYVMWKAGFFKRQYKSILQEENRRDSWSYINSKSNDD

A short description of assay [8]: superoxide lowering in aged yeast cells, pilot screen, validation compound set (AID 2706;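 active means superoxide response below 65% of plate, a cut near 3 SD across the whole screen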;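 further: yeast exposed to compound for one week at 30 degrees C before staining; 100% = mean of all compound wells on the same plate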). The settings on record: S. cerevisiae aging, superoxide DHE fluorescence; at 10 µM; stronger effect = lower value.
The target of assay [9] is Beta-adrenergic receptor kinase 1 (Homo sapiens) (UniProt P25098). The experiment in a line: GRK2 binders displacing RNA aptamer, biochemical, validation, human GRK2, bead flow cytometry (AID 488806;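 active means aptamer binding inhibition above 30%, about 3 SD of noise from non-fluorescent compounds; inactive means inhibition at or below 30%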). To be noted: bead-bound GRK2, FAM-aptamer displacement, at 10 µM, stronger effect = higher value.
Beta-adrenergic receptor kinase 1 (Homo sapiens), sequence (P25098 whole entry, looked up): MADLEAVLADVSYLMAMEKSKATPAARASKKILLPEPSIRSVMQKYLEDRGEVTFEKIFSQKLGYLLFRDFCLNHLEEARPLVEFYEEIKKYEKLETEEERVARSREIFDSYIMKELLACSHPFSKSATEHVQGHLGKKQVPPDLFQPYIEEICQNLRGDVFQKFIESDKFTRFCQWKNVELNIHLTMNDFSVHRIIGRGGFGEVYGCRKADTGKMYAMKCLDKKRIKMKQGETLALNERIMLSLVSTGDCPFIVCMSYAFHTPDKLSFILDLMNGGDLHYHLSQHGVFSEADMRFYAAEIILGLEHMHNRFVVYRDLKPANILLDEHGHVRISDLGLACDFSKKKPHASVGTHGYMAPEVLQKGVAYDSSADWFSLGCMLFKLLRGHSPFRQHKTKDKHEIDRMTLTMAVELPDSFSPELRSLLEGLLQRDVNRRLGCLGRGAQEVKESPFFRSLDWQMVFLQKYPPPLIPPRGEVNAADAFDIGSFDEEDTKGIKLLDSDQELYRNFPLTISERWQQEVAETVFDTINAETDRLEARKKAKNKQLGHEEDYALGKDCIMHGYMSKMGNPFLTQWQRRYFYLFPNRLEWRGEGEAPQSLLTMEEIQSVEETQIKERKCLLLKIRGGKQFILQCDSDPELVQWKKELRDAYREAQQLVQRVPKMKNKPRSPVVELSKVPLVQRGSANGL
For assay [10], the target named is Beta-2 adrenergic receptor (Homo sapiens) (UniProt P07550). Nature of the assay: beta2AR agonists driving receptor internalization, pilot screen, cell-based, FAP fluorogen, flow cytometry, validation set (AID 504459;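 active means percent response above 42, roughly 3 SD of non-fluorescent test compounds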;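 further: agonist-driven loss of surface beta2AR via internalization measured by FAP dye flow cytometry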). The settings on record: Am2.2-beta2AR cells, FAP surface receptor flow cytometry; at 10 µM; stronger effect = higher value.
Beta-2 adrenergic receptor (Homo sapiens), sequence (P07550 whole entry, looked up): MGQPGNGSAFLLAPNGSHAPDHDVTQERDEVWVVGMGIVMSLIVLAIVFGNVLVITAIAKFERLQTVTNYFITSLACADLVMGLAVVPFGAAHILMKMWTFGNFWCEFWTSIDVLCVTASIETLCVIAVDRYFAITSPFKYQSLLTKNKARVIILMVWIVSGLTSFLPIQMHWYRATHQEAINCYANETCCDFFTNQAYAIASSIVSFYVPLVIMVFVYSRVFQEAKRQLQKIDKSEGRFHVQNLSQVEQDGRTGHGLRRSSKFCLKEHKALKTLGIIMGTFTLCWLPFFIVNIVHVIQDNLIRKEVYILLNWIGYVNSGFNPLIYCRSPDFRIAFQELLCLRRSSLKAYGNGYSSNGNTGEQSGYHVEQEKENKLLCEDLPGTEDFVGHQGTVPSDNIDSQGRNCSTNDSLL
Assay [11] deals with AP-2 complex subunit beta (Homo sapiens) (UniProt P63010). Nature of the assay: inhibitors of arrestin peptide binding to AP2, pilot screen, biochemical, validation set, GST-AP2 beads, flow cytometry (AID 504541;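 active means inhibition above 54%, about 3 SD of non-fluorescent compounds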;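 further: AP2 carries R879A mutation and is captured from E. coli lysate; bead-bound FITC arrestin peptide fluorescence measuring arrestin peptide binding to AP2; 0% = DMSO wells and 100% = excess unlabeled arrestin peptide control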). To be noted: FITC arrestin peptide, at 10 µM, stronger effect = higher value, AP2 beta2 appendage fragment, R879A mutant.
AP-2 complex subunit beta (Homo sapiens), sequence (P63010 whole entry, looked up, the tested form may be a part, one chain of several): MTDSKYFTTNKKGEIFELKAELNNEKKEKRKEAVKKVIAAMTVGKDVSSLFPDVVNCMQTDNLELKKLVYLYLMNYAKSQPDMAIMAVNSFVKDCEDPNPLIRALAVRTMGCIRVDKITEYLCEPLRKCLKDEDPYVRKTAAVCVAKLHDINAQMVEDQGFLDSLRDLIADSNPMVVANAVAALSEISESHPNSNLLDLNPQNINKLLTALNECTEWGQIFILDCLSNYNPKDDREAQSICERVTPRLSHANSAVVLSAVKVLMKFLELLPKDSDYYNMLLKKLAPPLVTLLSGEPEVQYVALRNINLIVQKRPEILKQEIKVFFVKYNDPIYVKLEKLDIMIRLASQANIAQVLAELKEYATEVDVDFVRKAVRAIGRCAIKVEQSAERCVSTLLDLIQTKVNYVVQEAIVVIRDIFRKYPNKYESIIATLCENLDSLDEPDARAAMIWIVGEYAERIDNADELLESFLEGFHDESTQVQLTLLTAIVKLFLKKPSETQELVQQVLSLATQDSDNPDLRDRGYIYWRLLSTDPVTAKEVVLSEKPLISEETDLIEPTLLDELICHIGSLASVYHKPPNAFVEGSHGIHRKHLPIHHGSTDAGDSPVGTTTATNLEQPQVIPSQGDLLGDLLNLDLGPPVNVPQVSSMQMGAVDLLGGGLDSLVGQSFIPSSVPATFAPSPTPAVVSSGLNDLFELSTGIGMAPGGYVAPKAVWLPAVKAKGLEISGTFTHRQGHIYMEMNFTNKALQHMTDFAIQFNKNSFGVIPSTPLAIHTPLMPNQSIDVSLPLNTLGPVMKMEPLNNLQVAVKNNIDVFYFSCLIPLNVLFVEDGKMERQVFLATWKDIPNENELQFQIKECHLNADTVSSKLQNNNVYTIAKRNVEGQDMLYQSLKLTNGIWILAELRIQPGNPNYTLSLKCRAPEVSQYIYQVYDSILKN
Assay [12] is described as follows: yeast V-ATPase proton transport modulators, S. cerevisiae, pHLuorin, HTS validation (AID 504600; in the data active means response above about 15%;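 further: plate controls were DMSO for no effect and reference compound for full effect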). To be noted: S. cerevisiae pHLuorin cytosolic pH, at 10 µM, stronger effect = higher value.
The test system of assay [13] is anti-desmoglein-3 scFv antibody binding to human DSG3. Nature of the assay: inhibitors of anti-DSG3 scFv binding to DSG3, pilot screen, biochemical, validation compound set, bead-based, flow cytometry (AID 588368;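 active means binding below the plate cutoff, the plate median minus 3 SD, with a reading above zero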;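 further: signal is the median channel fluorescence of bead-bound GFP antibody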). To be noted: Protein G beads, DSG3-Fc, scFv-GFP binding, at 10 µM, stronger effect = lower value.
The nature of assay [14]: inhibitors of fungal efflux pumps CDR1, CDR2, MDR1, pilot screen, validation compound set, multiplex, phenotypic (AID 588506;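 active means efflux inhibition above 0.42, the validation set average plus 4 SD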;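 further: Nile Red retained in cells so higher fluorescence means more efflux inhibition; 0 = negative control wells and 1 = enniatin B 25 µM full block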). The settings on record: S. cerevisiae pump-expressing triplex, Nile Red efflux flow cytometry; at 10 µM; stronger effect = higher value; the pumps come from Candida albicans.
The target in assay [15] is ATP-binding cassette sub-family B member 6 (Homo sapiens) (UniProt Q9NP58). Nature of the assay: ABCB6 transporter inhibitors, pilot screen, K562-ABCB6 cells, flow cytometry, validation set (AID 588550).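 Further: 0% = DMSO wells and 100% = benzethonium chloride 70 µM positive control.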 The settings on record: K562-ABCB6 porphyrin accumulation, 1 h, at 10 µM, stronger effect = higher value.
ATP-binding cassette sub-family B member 6 (Homo sapiens), sequence (Q9NP58 whole entry, looked up): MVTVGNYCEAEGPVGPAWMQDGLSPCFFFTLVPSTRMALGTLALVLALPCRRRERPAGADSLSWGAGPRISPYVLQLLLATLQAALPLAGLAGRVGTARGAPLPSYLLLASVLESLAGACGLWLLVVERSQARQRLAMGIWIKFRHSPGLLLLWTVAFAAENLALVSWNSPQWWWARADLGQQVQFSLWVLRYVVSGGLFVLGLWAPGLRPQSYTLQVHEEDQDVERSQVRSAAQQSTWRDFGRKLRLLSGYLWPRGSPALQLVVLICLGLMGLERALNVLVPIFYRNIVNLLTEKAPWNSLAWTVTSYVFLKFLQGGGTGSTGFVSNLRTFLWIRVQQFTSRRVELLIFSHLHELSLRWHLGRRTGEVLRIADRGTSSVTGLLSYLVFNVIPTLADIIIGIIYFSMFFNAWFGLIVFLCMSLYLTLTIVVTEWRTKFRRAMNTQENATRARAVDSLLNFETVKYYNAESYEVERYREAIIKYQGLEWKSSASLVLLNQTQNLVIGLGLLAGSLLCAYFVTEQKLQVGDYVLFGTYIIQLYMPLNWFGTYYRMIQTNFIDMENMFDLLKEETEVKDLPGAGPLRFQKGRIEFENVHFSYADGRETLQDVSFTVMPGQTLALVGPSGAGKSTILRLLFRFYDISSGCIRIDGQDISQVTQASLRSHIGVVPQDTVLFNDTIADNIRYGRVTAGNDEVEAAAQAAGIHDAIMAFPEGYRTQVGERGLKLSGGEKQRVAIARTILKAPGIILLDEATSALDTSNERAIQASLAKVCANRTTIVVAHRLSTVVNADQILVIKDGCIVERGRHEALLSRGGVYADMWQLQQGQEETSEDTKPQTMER
A short description of assay [16]: promoters of myeloid differentiation in arrested cells, primary screen, cell-based, GFP/MAC1 double positive, flow cytometry, validation set (AID 588685;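 active means differentiation response of at least 50%, scaled between solvent and reference control, from cells with both markers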;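 further: compound exposure lasts four days before antibody staining and flow analysis; 0% = DMSO wells and 100% = 5 µM fulvestrant positive control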). The settings on record: ER-HoxA9 marrow cells, stronger effect = higher value, normalized: vehicle 0, fulvestrant 100.

Records with an inconclusive call do not appear. The source made the active and inactive calls.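 How the source made its calls, unless noted: active means inhibition above the screen-wide mean plus 3 SD, about 51%; inactive means the rest.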

A word on the inhibition: it is the relative decrease from the control value, in per cent. Consider `O=C(/C=C/c1ccccc1)NCC1(c2ccccc2)CCOCC1`, for which the percent of DMSO control GFP in assay [1] was 101% (inactive). The GFP response vs DMSO was 104% (inactive) in [2] and 117% (inactive) in assay [4]. In assay [3], the percent response of DMSO control was 101% (inactive). For the same compound, the GFP response, % of DMSO in assay [5] was 103% (inactive). For the same compound, the double positive events in assay [6] is 64.3%. In assay [6], the vesicle binding response was 255% (inactive). Besides, the inhibition in [7] is -18.2% (inactive); in assay [11], 63.9% (active); in assay [15], 3% (inactive). Moreover, in assay [8], the superoxide response (% of plate) was 99.2% (inactive). In addition, in assay [9], the aptamer binding inhibition was -1% (inactive). Also, the response is -8.35% (inactive) in assay [10] and -9.57% (inactive) in [12]. Moreover, the binding (% of control) in assay [13] was 97% (inactive). The efflux inhibition (fraction of control) in [14] is -0.21 (inactive). Further, the differentiation response in assay [16] is -15.2% (inactive).
As to `Cc1ccc(C(=O)COC(=O)c2cnccn2)cc1[N+](=O)[O-]`, the percent of DMSO control GFP in assay [1] is 99.1% (inactive). Besides, the GFP response vs DMSO in [2] was 99.6% (inactive); in [4], 82% (inactive). In [3], the percent response of DMSO control is 110% (inactive). For the same compound, the GFP response, % of DMSO in assay [5] was 82.5% (inactive). In [6], this compound showed a double positive events of 58.1%. In addition, the vesicle binding response in [6] was 226% (inactive). The inhibition is -18.2% (inactive) in assay [7], -6.78% (inactive) in assay [11] and 12% (inactive) in assay [15]. In assay [8], the superoxide response (% of plate) is 97.6% (inactive). The aptamer binding inhibition in [9] is 4% (inactive). Also, the results for the response in [10] and in [12] were -3.42% (inactive) and -1.08% (inactive), respectively. In assay [13], the binding (% of control) was 103% (inactive). Also, the efflux inhibition (fraction of control) in assay [14] was 0.01 (inactive). Moreover, in assay [16], the differentiation response was -21.6% (inactive).
Regarding `C[C@H](NC(=O)C1(c2ccccc2)CCN(C(=O)[C@H]2CSCN2C(=O)OC(C)(C)C)CC1)C(=O)O`, the percent of DMSO control GFP in assay [1] was 105% (inactive). For the same compound, the GFP response vs DMSO in [2] is 103% (inactive); in assay [4], 110% (inactive). In assay [3], the percent response of DMSO control is 99.6% (inactive). Besides, the GFP response, % of DMSO in assay [5] was 117% (inactive). This compound registered a double positive events in assay [6] of 62%. Further, the vesicle binding response in [6] was 161% (inactive). The figures for the inhibition in assay [7], in [11] and in assay [15] were 17.6% (inactive), -3.02% (inactive) and 1% (inactive), respectively. Further, the superoxide response (% of plate) in assay [8] is 95.1% (inactive). Moreover, in [9], the aptamer binding inhibition was 6% (inactive). For the same compound, the figures for the response in [10] and in assay [12] were -18.9% (inactive) and -2.91% (inactive), respectively. Moreover, in assay [13], the binding (% of control) is 103% (inactive). Also, the efflux inhibition (fraction of control) in assay [14] is -0.09 (inactive). Moreover, the differentiation response in assay [16] was -1.05% (inactive).
`O=C(O)CCCCCN=C1CCc2ccccc2N1`: the percent of DMSO control GFP in [1] was 93% (inactive). For the same compound, the GFP response vs DMSO in assay [2] is 132% (inactive); in assay [4] it was 80.9% (inactive). In assay [3], the percent response of DMSO control was 101% (inactive). Moreover, the GFP response, % of DMSO in assay [5] was 90.5% (inactive). Also, the double positive events in [6] came out at 63.5%. For the same compound, in [6], the vesicle binding response was 163% (inactive). Also, the results for the inhibition in assay [7], in assay [11] and in assay [15] were 10.3% (inactive), 4% (inactive) and 9% (inactive), respectively. Moreover, the superoxide response (% of plate) in [8] is 118% (inactive). Also, the aptamer binding inhibition in [9] was 2% (inactive). Besides, the results for the response in assay [10] and in [12] were -6.38% (inactive) and -0.07% (inactive), respectively. For the same compound, in assay [13], the binding (% of control) is 98.7% (inactive). The efflux inhibition (fraction of control) in [14] was 0.3 (inactive). In addition, the differentiation response in [16] is 0% (inactive).

Values taken from PubChem BioAssay.
